# Experimental data taken from PubChem BioAssay (Tox21).
# Records with an inconclusive call do not appear. Values without a mark were called inactive. The source made the active and inactive calls. Calls come from the whole dose curve; as a rule, active = well fitted cell-killing curve with a large enough effect in the repeat runs; inconclusive = weak or mixed curves, or effect the other way; inactive = flat fitted curve, though single readings scatter.
# Assay: Human pregnane X receptor (PXR) small molecule agonists, qHTS cell viability counter screen (AID 1346977); note: nearly all actives have a fitted effect of over 50% in size
# Conditions: PXR-Luc HepG2 viability, CellTiter-Fluor, 24 h; series mostly up to 92.4 µM; activity change, negative = cytotoxicity: at the top concentration
# Excerpt: U.S. Tox21 Program National Center for Advancing Translational Sciences [NCATS] NIH Chemical Genomics Center [NCGC] U.S. Environmental Protection Agency [EPA] National Institutes of Environmental Health Sciences [NIEHS] National Toxicology Program [NTP] U.S. Food and Drug Administration [FDA] Tox21 Assay Overview: The human pregnane X receptor (hPXR) regulates the expression of several drug metabolizing enzymes and induction of these proteins is a major mechanism for developing drug resistance in cancer. One such key enzyme catalyzing the drug metabolism is cytochrome P450 3A4 (CYP3A4). Changes in CYP3A4 expression affect drug metabolism, thereby reducing the therapeutic efficacy and altering toxicological response to a drug and which finally causes adverse drug interaction. To screen Tox21 libraries for compounds that activate hPXR-mediated CYP3A4 gene expression, PXR-Luc HepG2 cells were used. Also cytotoxicity of the compounds was tested in parallel by measuring the cell viability using CellTiter-Fluor assay system in the same wells.
# Tox21 Assay Protocol Summary: PXR-Luc HepG2 cells were dispensed at 2,000 per well in 5uL of assay medium containing 5% charcoal-stripped FBS into white solid bottom 1536-well plates (Corning Life Sciences, Corning, NY) using a Multidrop Combi (Thermo Scientific, Waltham, MA) dispenser. The assay plates were incubated at 37 C and 5% CO2 for 5hr, and then 23nL of compounds dissolved in DMSO and positive control were transferred using a Pintool station (Wako, San Diego, CA). The assay plates were incubated at 37C and 5% CO2 for 24hr. For cytotoxicity read, after 23hr incubation at 37C, 1uL CellTiter-Fluor reagent (Promega Corporation, Madison, WI) was added to each well of the assay plates using Flying Reagent Dispenser (FRD, Aurora Discovery, San Diego, CA). After 1hr incubation at 37C and 5% CO2, the fluorescence signal was quantified using a ViewLux plate reader (PerkinElmer, Shelton, CT).
# % is set by controls: 0 for no effect and ±100 for the full control effect; potency is the fitted concentration of half-maximal effect.
Compound,"activity change, negative = cytotoxicity",Potency
CCCCC(CC)COC(=O)CCCCCCCCC(=O)OCC(CC)CCCC (stereo not given),-0.628%,
CC(C)(CO)[N+](=O)[O-],1.45%,
C#CCN(C)CCCOc1ccc(Cl)cc1Cl,-2.86% [at 42.5 µM],
O=C(O)c1nc(Cl)c(Cl)c(Cl)c1Cl,-0.226%,
CCC(Cl)CCC(Cl)C(Cl)CC(Cl)C(Cl)C(Cl)CCl (stereo not given),-0.686%,
COc1ccc(C(=O)N2CCN(CC(=O)N3CCOCC3)CC2)cc1,6.07% [at 42.5 µM],
Cc1ccc(N=Nc2c(O)c(C(=O)O)cc3ccccc23)c(S(=O)(=O)O)c1,,23.6 µM (active)
Nc1cc(C(=O)O)c(O)c(S(=O)(=O)O)c1,2.87%,
C=CCOC(=O)CCC1CCCCC1,5.88%,
CNCCCCOc1ccccc1Cc1ccccc1,,26.6 µM (active)
Brc1c2ccccc2c(Br)c2ccccc12,4.3% [at 8.39 µM],
CC/C=C\CCOC(=O)CC,0.408%,
CC(C)Cc1ccc(C(C)C(=O)OCc2ccccn2)cc1 (stereo not given),0.607% [at 42.5 µM],
CC1(c2ccccc2)OC(C(=O)O)=CC1=O (stereo not given),16.1% [at 42.5 µM],
Nc1ncn([C@H]2C[C@H](O)[C@@H](CO)O2)c(=O)n1,-0.233% [at 42.5 µM],
CCCCCC[C@@H](O)C/C=C\CCCCCCCC(=O)OC,-1.23%,
CC(=O)[O][Al][O]C(C)=O,0.817%,
C=CC(=O)OCCOCCOCCOCCOC(=O)C=C,,54 µM (active)
C[C@@H](c1ncncc1F)C(O)(Cn1cncn1)c1ccc(F)cc1F (stereo not given in full),10.1% [at 42.5 µM],
CCOC(=O)Cc1cccc2ccccc12,-0.429%,

Compound,"activity change, negative = cytotoxicity",Potency
CCCCc1ncc(/C=C(\Cc2cccs2)C(=O)O)n1Cc1ccc(C(=O)O)cc1,0.111% [at 42.5 µM],
COCCCN1CCC(NC(=O)c2cc(Cl)c(N)c3c2OCC3)CC1,-11.3% [at 42.5 µM],
COc1cc(Cl)ccc1Oc1ccc(Cl)cc1Cl,-12.9%,
CCCn1cnc2c1c(=O)n(CCCCC(C)=O)c(=O)n2C,13.9% [at 42.5 µM],
COc1ccc(C(=O)c2ccc(OC)cc2O)c(O)c1,-3.09%,
CC(=O)OC[C@H]1O[C@@H](n2ncc(=O)[nH]c2=O)[C@H](OC(C)=O)[C@@H]1OC(C)=O,-6.15% [at 42.5 µM],
CCCCCCCN,12.5%,
COc1ccc(S(=O)(=O)N2C(=O)[C@@](c3ccccc3OC)(N3C[C@H](O)C[C@H]3C(=O)N(C)C)c3cc(Cl)ccc32)c(OC)c1,,54.5 µM (active)
COC(C)(C)CCO,2.15%,
CCN(CC)CCNC(=O)c1cc(Br)c(N)cc1OC,-24.1% [at 42.5 µM],
CCC(C)O (stereo not given),6.89%,
COc1ccc(C)cc1[N+](=O)[O-],-0.418%,
CCCCC(=O)OCC(=O)[C@H]1[C@H](C)C[C@H]2[C@@H]3C[C@H](F)C4=CC(=O)C=C[C@]4(C)[C@@]3(F)[C@@H](O)C[C@@]21C,10% [at 42.5 µM],
O=[N+]([O-])c1cccc(S(=O)(=O)O)c1,9.03%,
O=C(NCC1CN(c2ccc(N3CCOCC3=O)cc2)C(=O)O1)c1ccc(Cl)s1 (stereo not given),4.14% [at 42.5 µM],
CCOC(=O)c1cccnc1,13.1% [at 42.5 µM],
OCCN1CCN(CCCN2c3ccccc3C=Cc3ccccc32)CC1,,23.7 µM (active)
COS(=O)(=O)C(F)(F)F,7.14%,
CC(C)=CCC/C(C)=C/CC/C(C)=C/CO,-1.65%,
CC1=CC[C@H](C(C)C)C=C1,7.18%,
